Laboratory results reported in PubChem BioAssay AID602247 (The Scripps Research Institute Molecular Screening Center, 2012).
About 80 (0.02%) of roughly 360,000 compounds were called active.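 The calls were made as follows: active = activation above the run cutoff, the mean activation of all test compounds plus 3 SD (cut at about 40% in these data); inactive = the rest.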 The sample as a whole holds a higher share of actives than the screen did.

Experiment: ATP EC20 calcium response enhancers, parental CHO-K1 – cell-based, Fluo-8 calcium fluorescence, full deck, 1536-well, counter-screen for M1 PAM project, primary screen (AID 602247);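 also: peak over basal fluorescence ratio in a 140 s read after ATP addition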
Settings: parental CHO-K1, ATP EC20, Fluo-8 calcium fluorescence; at 3 µM; active compounds read high; 0% at ATP EC20, 100% at ATP max

| SMILES | activation |
| --- | --- |
| COc1ccc(C(=O)N2CCC(C(=O)Nc3ccc(C)cc3)CC2)cc1 | 28.6% (inactive) |
| CCOc1cc(/C=N/NC(=O)c2c(C)nc3ccc(Cl)cn23)ccc1O | -3.92% (inactive) |
| CC(=O)Nc1ccc(NC(=O)CSCc2cnn(-c3ccccc3)c2-n2cccc2)cc1 | 1.5% (inactive) |
| CN1CCN(c2cc(=O)n(-c3ccc(Cl)cc3)c(=O)[nH]2)CC1 | 1.64% (inactive) |
| COCCn1c(=O)[nH]c2cc(C(=O)NCc3cccnc3)ccc2c1=O | 6.89% (inactive) |
| CCCCOc1ccc(C(=O)NCC(=O)OCC(=O)c2c(N)n(C)c(=O)n(C)c2=O)cc1 | -1.27% (inactive) |
| NC(=O)c1ncn([C@@H]2O[C@H](CN=C3NS(=O)(=O)c4ccccc43)[C@@H](O)[C@H]2O)n1 | 12.9% (inactive) |
| CCn1nc(C)c(/C=N/NC(=O)Cc2ccc(Cl)cc2)c1C | 10.4% (inactive) |
| O[C@H]1C[C@H](c2ccc(Cl)cc2)N(Cc2cccs2)C[C@@H]1n1cc(C2CC2)nn1 | 47.2% (active) |
| COc1ccc(N2CC(C(=O)NCCS(=O)(=O)N3CCN(c4ccccc4)CC3)CC2=O)cc1 (stereo not given) | -1.18% (inactive) |
| Cn1c(=O)oc2cc(S(=O)(=O)N3CCC(C(=O)Nc4ccc(OC(F)(F)F)cc4)CC3)ccc21 | 29.6% (inactive) |
| CC(C)NC(=O)c1ccccc1S(=O)c1ccccc1C#N (stereo not given) | 0.52% (inactive) |
| Cc1ccc2nc(NC(=O)C3CSC4(C)CCC(=O)N34)sc2c1 (stereo not given) | -12.5% (inactive) |
| O[C@H]1CN(Cc2cccs2)[C@@H](c2ccc(Cl)cc2)C[C@@H]1n1cc(C2CC2)nn1 | 1.81% (inactive) |
| CCC1CCCCN1C(=S)Nc1ccc(SC(F)F)cc1 (stereo not given) | 3.06% (inactive) |
| Cc1c(Br)c([N+](=O)[O-])nn1C(C)C(=O)Nc1nccs1 (stereo not given) | 3.45% (inactive) |
| O=C1CC(C(F)(F)C(F)(F)C(F)(F)C(F)(F)F)=Nc2ccccc2N1 | 17.5% (inactive) |
| COCCNC(=O)CSc1nc2c(n1-c1ccccc1)CCCC2 | 10.3% (inactive) |
| Cc1ccc(C)c(OCCC(=O)Nc2cccc(S(=O)(=O)N3CCCC3)c2)c1 | 10.7% (inactive) |
| CCOC(=O)C1CCN(CCC(=O)Nc2cccc(C)c2)CC1 | -4.96% (inactive) |
| COc1ccc(-c2ccc(C(=O)NC(C)C)c3occc23)c(C)c1 | 11% (inactive) |
| COCCCNS(=O)(=O)c1cccc(S(=O)(=O)c2cccc(S(=O)(=O)NCCCOC)c2)c1 | -13.2% (inactive) |
| C#CCCOC(=O)N1C2=NC(C(=O)OC)=C(C(=O)OC)[C@@H]3N(C)c4ccc(OC)cc4[C@]23C[C@H]1C(=O)OC | -12.8% (inactive) |
| Cc1ccc(NS(=O)(=O)c2c(C)[nH]c(=O)[nH]c2=O)cc1C | 7.33% (inactive) |
| CCOC(=O)c1sc(N)c(C#N)c1COC(=O)C1=COCCO1 | -16.5% (inactive) |
